# Measured values published in the supplement of paper PMC7724964.
# B1: unnamed (peptide)
# chain: FTAQDVLSHMSLWEFT
# B2: unnamed (peptide)
# chain: YFYTQVNGIWYKWVLS
# B3: unnamed (peptide)
# chain: DFMDFWEDATMGLVGT
# B4: unnamed (peptide)
# chain: IFQYIVVQIGNTMYVI
# B5: unnamed (peptide)
# chain: TFSESWATLTSTSEWM
# B6: unnamed (peptide)
# chain: WVDEWTDVVQPMYYYD
# B7: unnamed (peptide)
# chain: WQDAWMQAMEQIYPPL
# B8: unnamed (peptide)
# chain: DSNIWLTRGPVHNTQQ
# B9: unnamed (peptide)
# chain: MYRAPDAYDDHQVYVS
# B10: unnamed (peptide)
# chain: KDFSMWWVELKEVEVS
# B11: unnamed (peptide)
# chain: DQPPPSYSVLTPDVAL
# B12: unnamed (peptide)
# chain: DFAWWWSQMLEAEVNF
# B13: unnamed (peptide)
# chain: WFGMEPEEQSMEWQKW
# B14: unnamed (peptide)
# chain: KMELSFWEFWQVLQHE
# B15: unnamed (peptide)
# chain: WYMESLWQPDMMLPKF
# B16: unnamed (peptide)
# chain: DNPNLTPGLWSWYTFF
# B17: unnamed (peptide)
# chain: DPMSDLFMHNPFVQEP
# B18: unnamed (peptide)
# chain: PMWDSVWDHLLTEPPE
# B19: unnamed (peptide)
# chain: EYYPEWDFLWRHMQEP
# B20: unnamed (peptide)
# chain: DHWWVWGWEAEEYIMP
# B21: unnamed (peptide)
# chain: YMVEEHYYDLMQMLGS
# B22: unnamed (peptide)
# chain: VWYHWQPPDSPINVIE
# B23: unnamed (peptide)
# chain: QWWVFHVGDQMYWAYV
# B24: unnamed (peptide)
# chain: EWFTDHNGADVWLELP
# B25: unnamed (peptide)
# chain: ESLWIIPSNAYWEQVM
# B26: unnamed (peptide)
# chain: AFWTHWQKLIPPEFQA
# B27: unnamed (peptide)
# chain: GEDPPPYSPLTSPDSG
# B28: unnamed (peptide)
# chain: VEHEFLWHWGQIDFMM
# Biological target: T1, MDM4 26-106 SWIB (domain begin residue: 26, domain end residue: 106), O15151
# T1 chain: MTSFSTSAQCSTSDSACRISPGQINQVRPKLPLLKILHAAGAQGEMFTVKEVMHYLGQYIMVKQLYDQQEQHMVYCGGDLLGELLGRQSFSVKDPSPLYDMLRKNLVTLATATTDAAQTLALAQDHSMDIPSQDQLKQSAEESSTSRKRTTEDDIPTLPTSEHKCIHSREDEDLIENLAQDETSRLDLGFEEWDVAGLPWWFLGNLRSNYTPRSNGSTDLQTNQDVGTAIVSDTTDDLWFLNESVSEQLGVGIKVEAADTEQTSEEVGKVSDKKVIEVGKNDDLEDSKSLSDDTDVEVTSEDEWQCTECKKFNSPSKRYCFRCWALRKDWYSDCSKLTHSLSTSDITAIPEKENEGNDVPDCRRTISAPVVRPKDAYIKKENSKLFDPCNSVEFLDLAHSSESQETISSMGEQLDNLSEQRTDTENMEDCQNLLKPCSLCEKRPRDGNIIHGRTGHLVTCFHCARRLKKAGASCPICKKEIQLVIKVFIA
# Assay: phage ELISA signal ratio (GST-PRM binding over GST background); higher = stronger binding of peptide-phage to the PRM
# In short: (§1)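 Human peptide recognition domains were expressed in 96-well plates as fusions to the C-terminus of glutathione S-transferase (GST) and selected against an M13 phage library displaying randomized hexadecapeptides, cysteine-free and glycine-flanked, on the gene-8 major coat protein. Five selection rounds were run, and approximately 48 individual clones from rounds 4 and 5 were tested by phage ELISA. Each value is the ELISA signal on the GST-domain fusion divided by the signal on GST alone. Positive clones were sequenced.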
row,Binder,phage ELISA signal ratio
1,B1,21.7
2,B3,21.7
3,B5,20.4
4,B10,17.4
5,B12,12.3
6,B14,18
7,B26,26.1
8,B28,16

# Biological target: T2, MYL6 4-151 EF-hand_6 (domain begin residue: 4, domain end residue: 151), P60660
# T2 chain: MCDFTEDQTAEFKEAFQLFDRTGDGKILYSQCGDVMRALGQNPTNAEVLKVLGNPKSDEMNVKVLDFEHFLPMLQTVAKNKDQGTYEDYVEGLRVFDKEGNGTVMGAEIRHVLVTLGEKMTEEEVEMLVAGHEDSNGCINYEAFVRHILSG
# Assay: as above
# In short: as §1
row,Binder,phage ELISA signal ratio
1,B2,4.86
2,B4,9.03
3,B23,3.08

# Biological target: T3, NFKBIA 70-282 EF-hand_6 (domain begin residue: 70, domain end residue: 282), P25963
# T3 chain: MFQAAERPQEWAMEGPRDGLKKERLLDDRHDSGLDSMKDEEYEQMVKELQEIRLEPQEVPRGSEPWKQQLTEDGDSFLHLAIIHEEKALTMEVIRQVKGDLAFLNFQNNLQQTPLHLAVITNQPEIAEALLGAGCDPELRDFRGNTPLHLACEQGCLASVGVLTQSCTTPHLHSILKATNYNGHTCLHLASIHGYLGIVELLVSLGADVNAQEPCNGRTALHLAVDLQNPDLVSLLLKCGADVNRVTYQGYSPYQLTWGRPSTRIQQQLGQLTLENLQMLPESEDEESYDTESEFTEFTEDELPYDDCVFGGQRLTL
# Assay: as above
# In short: as §1
row,Binder,phage ELISA signal ratio
1,B6,18.3
2,B9,7.46
3,B11,13.8
4,B13,6.64
5,B21,11
6,B24,4.99
7,B27,4.18

# Biological target: T4, NR1D2 386-579 Hormone_recep (domain begin residue: 386, domain end residue: 579), Q14995
# T4 chain: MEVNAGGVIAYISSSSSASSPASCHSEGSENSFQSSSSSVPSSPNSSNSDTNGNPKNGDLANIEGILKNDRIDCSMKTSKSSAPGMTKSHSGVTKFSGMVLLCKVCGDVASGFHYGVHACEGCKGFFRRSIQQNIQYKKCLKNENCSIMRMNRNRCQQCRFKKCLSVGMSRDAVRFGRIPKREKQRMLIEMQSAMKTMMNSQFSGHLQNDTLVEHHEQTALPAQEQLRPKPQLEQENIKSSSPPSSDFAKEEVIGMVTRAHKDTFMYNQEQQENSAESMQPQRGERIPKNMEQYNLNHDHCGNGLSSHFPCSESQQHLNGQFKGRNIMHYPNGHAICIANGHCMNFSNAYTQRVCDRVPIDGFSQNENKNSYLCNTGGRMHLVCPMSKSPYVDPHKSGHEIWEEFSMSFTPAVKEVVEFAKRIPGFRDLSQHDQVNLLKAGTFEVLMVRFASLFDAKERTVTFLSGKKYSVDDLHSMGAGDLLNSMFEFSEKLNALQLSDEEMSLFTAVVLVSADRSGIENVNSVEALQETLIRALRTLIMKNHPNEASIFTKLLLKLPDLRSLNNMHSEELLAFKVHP
# Assay: as above
# In short: as §1
row,Binder,phage ELISA signal ratio
1,B7,6.57

# Biological target: MAD2L1 2-205 HORMA (domain begin residue: 2, domain end residue: 205), Q13257
# Assay: as above
# In short: as §1
# Sequence of MAD2L1 2-205 HORMA (domain begin residue: 2, domain end residue: 205), Q13257 (Q13257 whole entry): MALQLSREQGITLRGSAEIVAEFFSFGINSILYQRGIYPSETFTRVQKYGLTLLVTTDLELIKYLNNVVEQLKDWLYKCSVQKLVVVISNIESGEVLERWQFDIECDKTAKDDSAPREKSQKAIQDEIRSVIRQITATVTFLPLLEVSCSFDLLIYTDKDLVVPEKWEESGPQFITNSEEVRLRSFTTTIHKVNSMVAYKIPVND
row,Binder,phage ELISA signal ratio
1,B8,14.1
2,B22,11.6

# Biological target: MSH6 89-203 PWWP (domain begin residue: 89, domain end residue: 203), P52701
# Assay: as above
# In short: as §1
# Sequence of MSH6 89-203 PWWP (domain begin residue: 89, domain end residue: 203), P52701 (P52701 whole entry): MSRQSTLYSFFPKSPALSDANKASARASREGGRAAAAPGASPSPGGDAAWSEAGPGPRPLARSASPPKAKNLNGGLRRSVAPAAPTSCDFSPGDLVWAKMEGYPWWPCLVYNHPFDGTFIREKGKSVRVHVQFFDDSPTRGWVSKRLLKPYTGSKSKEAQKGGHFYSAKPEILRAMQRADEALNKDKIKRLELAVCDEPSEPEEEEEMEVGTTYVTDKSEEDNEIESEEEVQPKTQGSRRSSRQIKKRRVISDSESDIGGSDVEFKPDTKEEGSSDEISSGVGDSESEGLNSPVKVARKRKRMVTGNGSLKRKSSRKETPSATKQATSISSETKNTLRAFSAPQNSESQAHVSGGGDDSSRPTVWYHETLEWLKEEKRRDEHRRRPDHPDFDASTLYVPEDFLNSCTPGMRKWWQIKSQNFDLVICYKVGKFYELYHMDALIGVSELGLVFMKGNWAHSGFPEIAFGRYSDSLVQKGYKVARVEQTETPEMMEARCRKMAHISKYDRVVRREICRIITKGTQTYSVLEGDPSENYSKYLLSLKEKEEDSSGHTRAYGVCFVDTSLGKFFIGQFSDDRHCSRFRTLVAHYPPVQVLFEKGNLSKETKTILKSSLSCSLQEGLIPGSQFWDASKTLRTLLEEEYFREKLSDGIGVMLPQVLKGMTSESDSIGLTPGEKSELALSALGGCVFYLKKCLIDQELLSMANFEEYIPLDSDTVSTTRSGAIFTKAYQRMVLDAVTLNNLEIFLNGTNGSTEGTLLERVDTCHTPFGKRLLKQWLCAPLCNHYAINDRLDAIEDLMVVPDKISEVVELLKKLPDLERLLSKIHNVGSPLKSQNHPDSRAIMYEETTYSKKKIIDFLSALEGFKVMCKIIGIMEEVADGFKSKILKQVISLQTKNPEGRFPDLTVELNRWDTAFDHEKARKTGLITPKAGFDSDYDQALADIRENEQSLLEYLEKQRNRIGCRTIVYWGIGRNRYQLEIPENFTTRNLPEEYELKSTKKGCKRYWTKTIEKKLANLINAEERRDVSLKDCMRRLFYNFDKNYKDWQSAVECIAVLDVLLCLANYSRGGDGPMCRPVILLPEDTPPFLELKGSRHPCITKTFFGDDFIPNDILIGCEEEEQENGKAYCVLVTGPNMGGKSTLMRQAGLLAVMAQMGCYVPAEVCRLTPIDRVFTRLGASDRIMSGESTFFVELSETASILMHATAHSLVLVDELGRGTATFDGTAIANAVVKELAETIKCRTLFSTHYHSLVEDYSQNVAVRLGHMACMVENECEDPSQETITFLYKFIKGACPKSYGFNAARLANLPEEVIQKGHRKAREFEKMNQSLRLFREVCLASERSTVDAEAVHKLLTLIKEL
row,Binder,phage ELISA signal ratio
1,B15,2.63
2,B17,7.54
3,B18,5.84

# Biological target: T5, NR1H2 203-460 Hormone_recep (domain begin residue: 203, domain end residue: 460), P55055
# T5 chain: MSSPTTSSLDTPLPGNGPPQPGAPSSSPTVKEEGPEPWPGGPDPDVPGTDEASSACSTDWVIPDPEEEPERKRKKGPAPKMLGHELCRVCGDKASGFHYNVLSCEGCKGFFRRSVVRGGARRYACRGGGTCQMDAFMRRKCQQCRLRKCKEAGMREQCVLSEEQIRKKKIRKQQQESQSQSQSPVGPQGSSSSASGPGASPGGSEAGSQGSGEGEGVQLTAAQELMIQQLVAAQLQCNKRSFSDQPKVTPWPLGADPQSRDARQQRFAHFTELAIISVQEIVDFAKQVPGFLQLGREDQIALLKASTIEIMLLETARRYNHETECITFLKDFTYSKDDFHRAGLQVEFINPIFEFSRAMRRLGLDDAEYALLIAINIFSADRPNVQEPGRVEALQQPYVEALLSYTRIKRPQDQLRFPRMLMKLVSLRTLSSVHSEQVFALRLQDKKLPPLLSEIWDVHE
# Assay: as above
# In short: as §1
row,Binder,phage ELISA signal ratio
1,B16,11.4
2,B20,13.9
3,B25,17.3

# Biological target: T6, ZGPAT 120-268 zf-CCCH+TUDOR (domain begin residue: 120, domain end residue: 268), Q8N5A5
# T6 chain: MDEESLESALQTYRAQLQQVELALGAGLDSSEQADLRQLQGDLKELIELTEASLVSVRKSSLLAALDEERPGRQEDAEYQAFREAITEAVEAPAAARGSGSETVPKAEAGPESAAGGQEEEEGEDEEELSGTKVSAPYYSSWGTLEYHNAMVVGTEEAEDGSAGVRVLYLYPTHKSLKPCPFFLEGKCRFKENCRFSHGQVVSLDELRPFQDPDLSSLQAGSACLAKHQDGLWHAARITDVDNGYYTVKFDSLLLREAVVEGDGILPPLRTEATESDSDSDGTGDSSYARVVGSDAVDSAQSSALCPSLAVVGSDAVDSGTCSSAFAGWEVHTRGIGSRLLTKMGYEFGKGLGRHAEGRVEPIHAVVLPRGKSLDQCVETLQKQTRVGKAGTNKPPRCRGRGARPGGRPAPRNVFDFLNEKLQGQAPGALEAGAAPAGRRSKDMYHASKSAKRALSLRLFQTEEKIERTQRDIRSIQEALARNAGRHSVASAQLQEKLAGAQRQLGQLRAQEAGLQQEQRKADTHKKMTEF
# Assay: as above
# In short: as §1
row,Binder,phage ELISA signal ratio
1,B17,8.79

# Biological target: T7, NR1H3 204-447 Hormone_recep (domain begin residue: 204, domain end residue: 447), Q13133
# T7 chain: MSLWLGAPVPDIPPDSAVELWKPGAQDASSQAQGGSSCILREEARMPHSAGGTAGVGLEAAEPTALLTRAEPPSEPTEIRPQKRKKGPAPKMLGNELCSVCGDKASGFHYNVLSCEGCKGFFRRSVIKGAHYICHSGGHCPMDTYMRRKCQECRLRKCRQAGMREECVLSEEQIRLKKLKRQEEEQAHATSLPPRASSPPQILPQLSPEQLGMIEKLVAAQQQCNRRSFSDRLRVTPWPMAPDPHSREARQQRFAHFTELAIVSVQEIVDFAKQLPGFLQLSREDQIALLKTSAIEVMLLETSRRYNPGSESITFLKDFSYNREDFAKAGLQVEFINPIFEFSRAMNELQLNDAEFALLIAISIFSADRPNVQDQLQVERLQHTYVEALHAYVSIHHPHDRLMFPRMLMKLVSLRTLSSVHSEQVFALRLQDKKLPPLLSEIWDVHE
# Assay: as above
# In short: as §1
row,Binder,phage ELISA signal ratio
1,B19,8.56
